Source: PubChem BioAssay (NCI)
Values joined by “and” are separate entries in the source; they are usually repeats but may differ in a detail not shown here. Equal entries are not always repeated. The panel holds about 83,000 compounds, 20% with a hit somewhere; the sample as a whole holds those more often.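 In brief: 96-well plates, 48 h treatment, single concentration, percent growth endpoint.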 A number with no mark means an inactive call. Active and inactive are the calls of the source. How the source made its calls: active means growth percent below 10; inactive means the rest.

Tests used:
Test in all cases: NCI-60 one-dose screen, 48 h (100 = growth as untreated, 0 = no growth, -100 = all killed)
Settings in all cases: 10 µM unless noted
HCT-15 colon = tested on: HCT-15 colon
HT29 colon = tested on: HT29 colon
SNB-75 CNS = tested on: SNB-75 CNS
SNB-19 CNS = tested on: SNB-19 CNS
U251 CNS = tested on: U251 CNS
PC-3 prostate = tested on: PC-3 prostate
SK-MEL-5 melanoma = tested on: SK-MEL-5 melanoma
UACC-62 melanoma = tested on: UACC-62 melanoma
LOX IMVI melanoma = tested on: LOX IMVI melanoma
SK-MEL-28 melanoma = tested on: SK-MEL-28 melanoma
SK-MEL-2 melanoma = tested on: SK-MEL-2 melanoma
EKVX NSCLC = tested on: EKVX NSCLC
SN12C renal = tested on: SN12C renal
UO-31 renal = tested on: UO-31 renal
TK-10 renal = tested on: TK-10 renal
ACHN renal = tested on: ACHN renal
CAKI-1 renal = tested on: CAKI-1 renal
CCRF-CEM leukemia = tested on: CCRF-CEM leukemia
MOLT-4 leukemia = tested on: MOLT-4 leukemia
A498 renal = tested on: A498 renal

Row | SMILES | growth (HCT-15 colon) | growth (HT29 colon) | growth (SNB-75 CNS) | growth (SNB-19 CNS) | growth (U251 CNS) | growth (PC-3 prostate) | growth (SK-MEL-5 melanoma) | growth (UACC-62 melanoma) | growth (LOX IMVI melanoma) | growth (SK-MEL-28 melanoma) | growth (SK-MEL-2 melanoma) | growth (EKVX NSCLC) | growth (SN12C renal) | growth (UO-31 renal) | growth (TK-10 renal) | growth (ACHN renal) | growth (CAKI-1 renal) | growth (CCRF-CEM leukemia) | growth (MOLT-4 leukemia) | growth (A498 renal)
1 | N/C(=N\c1nc2ccc([N+](=O)[O-])cc2s1)NC(=O)Nc1ccccc1Cl | 28.3% | 62.1% | 24.4% | 49.7% | -0.568% (active) | 69% | 44.7% | 54.8% | 29.6% | 60.5% | 88.1% | 58.4% | 25.5% | -32.1% (active) | 17.8% | -41.4% (active) | 43.1% | 74.9% | 83.5% | –
2 | NS(=O)(=O)c1ccc(N2N=C(c3ccc(NC(=O)Nc4ccccc4)cc3)CC2c2ccc(Br)cc2)cc1 (configuration not stated) | -89.1% (active) | -57% (active) | -43.1% (active) | -98.2% (active) | -86.2% (active) | -45.2% (active) | -99.8% (active) | -96.2% (active) | -100% (active) | -98.1% (active) | -75.8% (active) | -95.8% (active) | -97.7% (active) | -97.2% (active) | -61.3% (active) | -100% (active) | -85.4% (active) | 0.369% (active) | 9.26% (active) | –
3 | Clc1ccccc1Nc1nnc(-c2c[nH]c3ccccc23)o1 | 26.1% | 2.07% (active) | 42% | 41% | 7.39% (active) | 32.7% | 9.29% (active) | 15.2% | 15.5% | 59.4% | -2.89% (active) | 18.7% | 26.6% | 33.1% | 69% | 39.9% | 32.7% | 9.07% (active) | 5.42% (active) | 113%
4 | CCOc1ccccc1[C@H]1C(C(=O)c2ccc(Cl)cc2)C2(N[C@@H]1c1ccccc1)C(=O)Nc1ccc(Br)cc12 (some centres not stated) | -5.64% (active) | -62.1% (active) | 44.4% | 17.1% | 0.419% (active) | 5.34% (active) | -89.3% (active) | -46.8% (active) | -100% (active) | -23.4% (active) | -66.8% (active) | 3.88% (active) | -86.6% (active) | 5.4% (active) | 27% | 1.27% (active) | 7.21% (active) | 4.88% (active) | – | –
5 | C#CCN(C)CCCOc1ccc(N(CC)C(=O)c2cc(C(C)C)c(O)cc2O)cc1Cl | -52.8% (active) | 7.04% (active) | -1.15% (active) | 11.2% | 1.31% (active) | 12.6% | -95.9% (active) | -66% (active) | -95.4% (active) | 5.69% (active) | -57.9% (active) | -7.81% (active) | -52.1% (active) | 8.11% (active) | 11.1% | 11.6% | 9.89% (active) | 7.35% (active) | -33.6% (active) | 21.6%
6 | COc1cc(/C=N/NC(=O)c2ccc(OCc3nc4ccc(C)cc4[nH]3)cc2)cc(OC)c1OC | 38.9% | 18.9% | 135% | 66.2% | 29% | 49.7% | 18.3% | 29.9% | 40.4% | 39.4% | 68.1% | 72.4% | 56.4% | 66.2% | 83.2% | 69.6% | 50.5% | 7.65% (active) | 4.5% (active) | –
7 | Nc1cc2ccccc2c(=O)n1NC(=O)c1ccccc1 | 93.8% | 113% | 80.3% | 93.7% | 106% | 91.7% | 96% | 76.5% | 88% | 98.8% | 105% | 87.6% | 100% | 58.3% | 127% | 93.4% | 83.8% | 98.9% | 93.9% | –
8 | COc1ccc(N=Nc2c(N)nn3c(N)c(C#N)c(-c4ccc(C)cc4)nc23)cc1 | 47.8% | 66.1% | 22.9% | 89.5% | 74.4% | 36.8% | 55.4% | 78.5% | 50.1% | 91.1% | 91% | 36.3% | 57.7% | 61.1% | 101% | 56.8% | – | 8.68% (active) | 5.8% (active) | 128%
9 | COc1cc(C=O)ccc1Oc1nc(Nc2ccc(F)cc2)nc(N(C)C)n1 | 88.4% and 18.6% | 105% and 69.2% | 47.7% and 58.3% | 87.6% and 68.2% | 85% and 36.5% | 90.3% and 61.7% | 32.3% and 76.3% | 63% and 85.7% | 54.3% | 99.9% and 84.4% | 62.6% and 85.2% | 76.9% and 60.4% | 92.2% and 58.5% | 67.6% and 48.7% | 84.2% and 86.8% | 105% and 63.3% | – | 86.1% and 18.1% | 73.1% and 23.8% | 98.6% and 123%
10 | COc1cc(CNC(=O)C[C@H](C)CCC=C(C)C)ccc1OCc1cn(-c2ccc(Br)cc2)nn1 | 82.4% | 94.4% | 47.3% | 57.7% | 63.4% | 81.4% | 55.7% | 65.1% | 74% | 96.5% | 78% | 79% | 71.6% | 62.9% | 109% | 56.4% | 28.8% | 61.1% | 70% | –
11 | C/C(=N/O)c1ccc(NC(=O)CSc2nnc(-c3ccc(-c4nc5ccc(Cl)cc5[nH]4)cc3)o2)cc1 | 78.1% | 31.4% | -27.5% (active) | -86.7% (active) | -95.8% (active) | -22.4% (active) | -60.4% (active) | -86.6% (active) | -100% (active) | -100% (active) | -26% (active) | 13.4% | -33.9% (active) | 104% | 99.5% | 45.5% | 60.2% | 34.5% | 2.09% (active) | –
12 | Nc1nnc(-c2cncc(Br)c2)c(-c2c[nH]c3ccc(Cl)cc23)n1 | 55.4% | 106% | 57.2% | 73.1% | 83.9% | 90.5% | 70.4% | 73.7% | 77.3% | 91.2% | 111% | 78.4% | 83.2% | 41.4% | 111% | 66.1% | 59.1% | 52.9% | 54.4% | –
13 | COc1ccccc1NC(=O)c1ccc(NC(=O)CCl)s1 | -50.8% (active) | -66.1% (active) | 35.9% | 42.1% | -51.2% (active) | -46.7% (active) | -23.3% (active) | -83.2% (active) | -93.4% (active) | 1.77% (active) | 37.1% | 59.7% | -52.8% (active) | -20.5% (active) | -6.19% (active) | 10.2% | -13.1% (active) | -18.9% (active) | -19.5% (active) | 73.1%
14 | CS(=O)(=O)Nc1cccc(-n2cnc3cc(-c4ccc(O)cc4)ccc32)c1 | 30.9% | 16% | 53.8% | 25.4% | 26.2% | 45.8% | 19.7% | 26.3% | 41.9% | 63.2% | 27.2% | 51.6% | 41.1% | 44.3% | 93% | 49.7% | – | 22.2% | – | 149%
15 | N#Cc1cc(-c2ccc3ncnc(N4CCc5cc(F)c(Cl)cc54)c3c2)cnc1N | 23.3% | 34.2% | 24.9% | 57.9% | 57% | 33.8% | 55.9% | 56.7% | 28.4% | 61.2% | 52% | 24.6% | 26.8% | 19.4% | 29.9% | 26.6% | 19.8% | 45.1% | 7.69% (active) | -0.0443% (active)
